# Where “and” joins values, the source holds several entries; their conditions need not be identical. Equal values may be shown once. The panel holds about 79,000 compounds, 15% with a hit somewhere; the sample as a whole holds those more often. A number with no mark means an inactive call. Calls of active or inactive are those of the source. No stated cut-off is given here; in the data, active means growth inhibition above about 70%; inactive means the rest.
# What was measured:
# [1] = NCI Yeast Anticancer Drug Screen. Data for the rad50 strain (AID 155);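 further: 0% = growth of vehicle-only cultures of the same strain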; details: S. cerevisiae rad50 strain growth inhibition; at 50.0 µM; stronger effect = higher value
# Summary of the method: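 Genetically altered yeast (DNA repair pathway); compound treatment; growth inhibition vs vehicle ctrl.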
# [2] = NCI Yeast Anticancer Drug Screen. Data for the mec2-1 strain (AID 157); details: S. cerevisiae mec2-1 strain, at 50.0 µM, stronger effect = higher value
# Summary of the method: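 Test agents were screened against the mec2-1 yeast strain, with defined DNA repair or cell cycle alteration. Growth was scored as inhibition against vehicle-only controls.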
# [3] = NCI Yeast Anticancer Drug Screen. Data for the sgs1 mgt1 strain (AID 161);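 further: 0% = growth of cultures given vehicle only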; details: S. cerevisiae sgs1 mgt1 strain, at 50.0 µM, stronger effect = higher value
# Summary of the method: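 Mutant yeast exposed to compound; growth scored against vehicle-only wells.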
# [4] = NCI Yeast Anticancer Drug Screen. Data for the cln2 rad14 strain (AID 165);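 further: 0% = growth equal to vehicle treated cultures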; details: S. cerevisiae cln2 rad14 strain, at 50.0 µM, stronger effect = higher value
# Summary of the method: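 Growth of compound-exposed yeast (cln2 rad14 genotype) measured and expressed as inhibition relative to vehicle.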
# [5] = NCI Yeast Anticancer Drug Screen. Data for the bub3 strain (AID 167); details: S. cerevisiae bub3 mutant strain, at 50.0 µM, stronger effect = higher value
# Summary of the method: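 Yeast carrying a defined mutation is treated with each compound, and growth is compared with that of vehicle-exposed cells to give inhibition.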
# [6] = NCI Yeast Anticancer Drug Screen. Data for the mlh1 rad18 strain (AID 175); details: S. cerevisiae mlh1 rad18 strain growth inhibition; at 50.0 µM; stronger effect = higher value
# Summary of the method: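 In this whole-cell yeast screen, a strain with altered DNA damage repair is challenged with compound, and its growth is measured against matched vehicle-treated controls.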
SMILES,growth inhibition [1],growth inhibition [2],growth inhibition [3],growth inhibition [4],growth inhibition [5],growth inhibition [6]
O=P(O)(O)C(O)c1ccncc1 (stereo not given),-28%,-14.9%,-15.8%,-23.1%,-22.6%,-21.9%
C[CH2][Pb]([CH2]C)([CH2]C)[O]C(=O)c1ccccc1,-0.3%,1.6%,10.2%,-3.35%,1.35%,5.35%
O=C(O)c1ccccc1N=Nc1ccc(N(CCCl)CCCl)cc1,21.6% and 13.4%,14.2% and -11.7%,3.7% and -2.9%,10.8% and 20.6%,16.7% and -4.5%,31.1% and 8.15%
COc1ccc2c(c1O)C1=CC(=O)CCC13CCN(C)C3C2 (stereo not given),-5.6% and 4.1%,-6.65% and -22.6%,8.05% and 18.8%,3% and 8.05%,8.1% and 2.4%,1.4% and 0.55%
O=NNc1ncccn1,-20.2%,-11.7%,3.7%,4.3%,-0.2%,-23%
CCN1CCCc2cc3c(C(F)(F)F)cc(=O)oc3cc21,-6.3%,-12.4%,-10%,-4.05%,-6.45%,-11.8%
O=C(O)CN(CCN(CC(=O)O)CC(=O)O)CC(=O)O.[Ni+2],-29.2%,-23%,-11.5%,-15%,0.4%,-19.9%
C=C[CH2][Sn]([CH3])([CH3])[CH2]C=C,11.1%,4.35%,2.75%,-19.4%,-12.6%,4.75%
CCCCCCCNC(=O)CBr,44%,26.2%,33.4%,4.75%,41.2%,46.5%
CCN1C(=O)C(=C/C=C/c2ccc([N+](=O)[O-])cc2)C(=O)N(CC)C1=S,8.55%,9.95%,19.1%,19.9%,18.6%,18.1%
NCCN.O=N[O-].O=N[O-].O=N[O-].O=N[O-].[Co+3].[K+],-1.1%,4.05%,14.4%,12.3%,3.6%,2.1%
c1cc[c]([Sn]2([c]3ccccc3)[O]CCNCC[O]2)cc1,-13.1%,-14.4%,10.4%,-14.9%,-48.7%,-74.4%
O=C1NC(=O)C(=C2C(=O)COC2=O)C(=O)N1,-4.4%,-16.6%,-13.8%,-1.7%,-2.8%,-19.5%
CC1(C)CC(OP(=O)(Cl)OC2CC(C)(C)N(O)C(C)(C)C2)CC(C)(C)N1O,1.8%,-0.75%,7.85%,-7.35%,1.1%,-7.65%
CCCCCCOC(=O)C(N)Cc1ccc(OC)c(N(CCCl)CCCl)c1 (stereo not given),6.5%,3.65%,-3.55%,5.7%,-1.6%,-2.7%
C=CC(=O)NCNC(=O)C=C,21.9% and 5.15%,19.3% and 1.85%,8.75% and -4.05%,10.6% and 4.3%,5.25% and -11.3%,-15.8% and -2.9%
N#C[S-].N#C[S-].[Au+3].[Au+3].[CH3-].[CH3-].[CH3-].[CH3-],51.4%,11%,61.5%,33.4%,12.5%,53.5%
O=CNc1ccc(Cl)cc1C(=O)c1ccccc1,9.8%,-0.35%,15.2%,28.8%,21.6%,4.4%

SMILES,growth inhibition [1],growth inhibition [2],growth inhibition [3],growth inhibition [4],growth inhibition [5],growth inhibition [6]
C[C@H]1C(=O)O[C@@H]2CCN3CC=C(COC(=O)[C@](C)(O)[C@@]1(C)O)[C@H]23,-4.7%,-4.2%,11.9%,-2.85%,-9.6%,-44.1%
CCCCNC(c1ccc(OC)cc1)C(O)c1ccc(OC)cc1 (stereo not given),2.35%,-17.3%,-2.95%,-25.6%,7.1%,-14.1%
CC1=C(C)C(=O)C(C)=C(C)C1=O,25.2%,8.7%,-9.6%,-10.7%,5.15%,13.2%
COc1cc(C2CNCc3cc(OC)c(O)cc32)ccc1O (stereo not given),0.05%,-7.1%,-11.1%,-17.8%,-9.85%,1.2%
Cc1ccc(Cl)c([N+](=O)[O-])c1,-23.7%,-52.5%,-30.4%,-3.25%,-20.1%,-9.75%
CCCCC1CN1C(=N)OCC (stereo not given),6.65%,-0.6%,15.4%,59.1%,0.9%,29.1%
CCCCNCCc1cccnc1,33.5%,13.8%,20.8%,23.7%,0.8%,15.9%
O=N[O-].O=N[O-].[Co].[NH2-].[NH2-].[NH2-].[NH2-],0.1%,-11.5%,-3.5%,-14.3%,2.15%,26.9%
CCOP(=S)(OCC)Oc1ccccc1,-3.8%,-14.5%,-15.2%,-7.6%,-20.9%,3.5%
C=CCC1(OC(C)=O)CCC2C3CCC4CC=CCC4(C)C3CCC21C (stereo not given),-9.9%,4.5%,-8.85%,-51.4%,1%,-9.4%
NC(Cc1ccc(Cl)cc1)P(=O)(O)O (stereo not given),7.7%,-4.35%,-6.75%,-53.9%,-12.1%,-16.1%
CO[C@@]12[C@@H]3N[C@@H]3CN1C1=C(C(=O)C(NCC3CCCO3)=C(C)C1=O)[C@@H]2COC(N)=O (stereo not given in full),24.9%,16.6%,6.25%,17.1%,3.95%,23.6%
c1cc(CCN2CCCCC2)ccn1,-2.75%,-6.25%,-26.5%,-81.7%,-21.4%,-25.1%
CSCCC(N)C(=O)O (stereo not given),-50.4% and -3.35%,9.55% and -25.1%,-6% and -7.65%,-27.8% and -1%,32.4% and -11.6%,-103% and -2.65%
N[C@H]1C2C3CC4C5CC(C42)C1(c1ccccc1)C53 (stereo not given in full),-20.4%,-5.25%,-0.05%,-5.2%,-12%,-6%
NC(=S)N=C(N)N,11.8%,-3.55%,-6.25%,-10.4%,8.4%,9.85%
N#C[CH2][Sn]([I])([c]1ccccc1)[c]1ccccc1,-12.5%,30.4%,1.15%,72% (active),-0.25%,1.9%
